In the supplement of paper PMC10849652:
Targets with a hit are over-represented here; the source holds about 8,800 in all. About 0.5% of all pairs of compound and target were hits. Values without a mark were called inactive.

Assays:
Experiment in all cases: log2 fold change, soluble protein after heating vs DMSO (PISA); higher = thermal stabilisation; K562 lysate, 10 uM; active = over 0.2 and 3.5 SD of the protein, either way, in both replicates (recomputed)
[1] = compound: Cc1cn(-c2cc(NC(=O)c3ccc(C)c(Nc4nccc(-c5cccnc5)n4)c3)cc(C(F)(F)F)c2)cn1 [nilotinib]
In short: (§1)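 Log-two fold change in thermal stability relative to solvent controls is reported from duplicates. For each sample, crude K562 extract from dounce-homogenised pellets in PBS pH 7.4 with 1 mM MgCl2, at 1 mg/mL protein, was treated with 10 μM compound for 30 min. Aliquots heated for 3 min across 48°C-58°C were pooled, brought to 0.5% NP-40 at 4°C and cleared at 21,000xg for 90 min. The supernatant was quantified by TMTpro 16plex LC-MS/MS with channel sums equalised.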

[2] = compound: Cc1nc(Nc2n[nH]c3c2CN(C(=O)N[C@H](CN(C)C)c2ccccc2)C3(C)C)c2sccc2n1
In short: as §1

[3] = compound: Cc1nc(Nc2ncc(C(=O)Nc3c(C)cccc3Cl)s2)cc(N2CCN(CCO)CC2)n1 [dasatinib]
In short: as §1

[4] = compound: Cc1ncc(-c2ccnc(Nc3ccc(S(C)(=O)=O)cc3)n2)n1C(C)C
In short: as §1

[5] = compound: Cn1cc(-c2ccc3c(c2)CCN3C(=O)Cc2cccc(C(F)(F)F)c2)c2c(N)ncnc21
In short: as §1

[6] = compound: Cn1cc(CNCC2CCN(c3ncc(C(=O)NO)cn3)CC2)c2ccccc21 [quisinostat]
In short: as §1

[7] = compound: Cn1cncc1[C@@](N)(c1ccc(Cl)cc1)c1ccc2c(c1)c(-c1cccc(Cl)c1)cc(=O)n2C [tipifarnib]
In short: as §1

[8] = compound: NC(=O)Nc1cc(-c2cccc(F)c2)sc1C(=O)N[C@H]1CCCNC1
In short: as §1

[9] = compound: NC(=O)c1cnc(N[C@@H]2CCCC[C@@H]2N)nc1Nc1cccc(-n2nccn2)c1
In short: as §1

[10] = compound: NC1(c2ccc(-c3nc4ccn5c(=O)[nH]nc5c4cc3-c3ccccc3)cc2)CCC1
In short: as §1

[11] = compound: NCC(=O)Nc1ccc(-n2nc(C(F)(F)F)cc2-c2ccc3c(ccc4ccccc43)c2)cc1
In short: as §1

[12] = compound: O=C(CCCCCCC(=O)Nc1ccccc1)NO [vorinostat]
In short: as §1

[13] = compound: O=C(O)c1ccc2c(c1)nc(Nc1cccc(Cl)c1)c1ccncc12 [silmitasertib]
In short: as §1

[14] = compound: O=C1NC(=O)C(c2cnc3ccccn23)=C1c1cn2c3c(cc(F)cc13)CN(C(=O)N1CCCCC1)CC2
In short: as §1

[15] = compound: c1cn2cc(-c3ccc4cn[nH]c4c3)nc(Nc3ccc(N4CCOCC4)cc3)c2n1 [entospletinib]
In short: as §1

Sequence of UniProt P00374 (P00374 whole entry, looked up): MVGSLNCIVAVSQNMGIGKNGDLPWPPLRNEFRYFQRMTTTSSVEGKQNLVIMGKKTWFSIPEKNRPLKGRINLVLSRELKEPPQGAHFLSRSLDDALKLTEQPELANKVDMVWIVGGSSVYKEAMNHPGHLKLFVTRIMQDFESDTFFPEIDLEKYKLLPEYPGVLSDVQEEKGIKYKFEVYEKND
Sequence of UniProt P21964 (P21964 whole entry, looked up): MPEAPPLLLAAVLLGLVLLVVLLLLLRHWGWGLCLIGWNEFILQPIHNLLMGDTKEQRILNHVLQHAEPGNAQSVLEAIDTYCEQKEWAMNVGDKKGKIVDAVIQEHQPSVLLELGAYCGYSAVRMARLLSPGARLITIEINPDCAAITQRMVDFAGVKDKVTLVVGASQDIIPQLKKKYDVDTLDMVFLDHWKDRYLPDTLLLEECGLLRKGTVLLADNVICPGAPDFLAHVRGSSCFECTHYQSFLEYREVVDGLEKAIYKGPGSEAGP
Sequence of UniProt Q9NPI6 (Q9NPI6 whole entry, looked up): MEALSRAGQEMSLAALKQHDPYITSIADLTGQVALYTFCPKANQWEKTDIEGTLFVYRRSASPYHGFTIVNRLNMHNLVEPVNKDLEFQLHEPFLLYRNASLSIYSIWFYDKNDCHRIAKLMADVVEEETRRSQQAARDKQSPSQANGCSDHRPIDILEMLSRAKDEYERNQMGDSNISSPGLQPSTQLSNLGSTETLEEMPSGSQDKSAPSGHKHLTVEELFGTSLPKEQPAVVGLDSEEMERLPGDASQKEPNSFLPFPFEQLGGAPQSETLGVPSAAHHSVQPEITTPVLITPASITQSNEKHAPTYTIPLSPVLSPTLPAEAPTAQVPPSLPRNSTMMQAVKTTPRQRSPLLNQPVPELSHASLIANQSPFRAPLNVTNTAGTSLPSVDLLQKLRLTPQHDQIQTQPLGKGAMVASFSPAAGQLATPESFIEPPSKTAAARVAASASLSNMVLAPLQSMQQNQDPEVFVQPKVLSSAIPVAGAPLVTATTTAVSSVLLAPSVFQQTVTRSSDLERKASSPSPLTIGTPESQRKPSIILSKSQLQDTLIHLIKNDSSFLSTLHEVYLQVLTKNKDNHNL
Sequence of UniProt Q8NF50 (Q8NF50 whole entry, looked up): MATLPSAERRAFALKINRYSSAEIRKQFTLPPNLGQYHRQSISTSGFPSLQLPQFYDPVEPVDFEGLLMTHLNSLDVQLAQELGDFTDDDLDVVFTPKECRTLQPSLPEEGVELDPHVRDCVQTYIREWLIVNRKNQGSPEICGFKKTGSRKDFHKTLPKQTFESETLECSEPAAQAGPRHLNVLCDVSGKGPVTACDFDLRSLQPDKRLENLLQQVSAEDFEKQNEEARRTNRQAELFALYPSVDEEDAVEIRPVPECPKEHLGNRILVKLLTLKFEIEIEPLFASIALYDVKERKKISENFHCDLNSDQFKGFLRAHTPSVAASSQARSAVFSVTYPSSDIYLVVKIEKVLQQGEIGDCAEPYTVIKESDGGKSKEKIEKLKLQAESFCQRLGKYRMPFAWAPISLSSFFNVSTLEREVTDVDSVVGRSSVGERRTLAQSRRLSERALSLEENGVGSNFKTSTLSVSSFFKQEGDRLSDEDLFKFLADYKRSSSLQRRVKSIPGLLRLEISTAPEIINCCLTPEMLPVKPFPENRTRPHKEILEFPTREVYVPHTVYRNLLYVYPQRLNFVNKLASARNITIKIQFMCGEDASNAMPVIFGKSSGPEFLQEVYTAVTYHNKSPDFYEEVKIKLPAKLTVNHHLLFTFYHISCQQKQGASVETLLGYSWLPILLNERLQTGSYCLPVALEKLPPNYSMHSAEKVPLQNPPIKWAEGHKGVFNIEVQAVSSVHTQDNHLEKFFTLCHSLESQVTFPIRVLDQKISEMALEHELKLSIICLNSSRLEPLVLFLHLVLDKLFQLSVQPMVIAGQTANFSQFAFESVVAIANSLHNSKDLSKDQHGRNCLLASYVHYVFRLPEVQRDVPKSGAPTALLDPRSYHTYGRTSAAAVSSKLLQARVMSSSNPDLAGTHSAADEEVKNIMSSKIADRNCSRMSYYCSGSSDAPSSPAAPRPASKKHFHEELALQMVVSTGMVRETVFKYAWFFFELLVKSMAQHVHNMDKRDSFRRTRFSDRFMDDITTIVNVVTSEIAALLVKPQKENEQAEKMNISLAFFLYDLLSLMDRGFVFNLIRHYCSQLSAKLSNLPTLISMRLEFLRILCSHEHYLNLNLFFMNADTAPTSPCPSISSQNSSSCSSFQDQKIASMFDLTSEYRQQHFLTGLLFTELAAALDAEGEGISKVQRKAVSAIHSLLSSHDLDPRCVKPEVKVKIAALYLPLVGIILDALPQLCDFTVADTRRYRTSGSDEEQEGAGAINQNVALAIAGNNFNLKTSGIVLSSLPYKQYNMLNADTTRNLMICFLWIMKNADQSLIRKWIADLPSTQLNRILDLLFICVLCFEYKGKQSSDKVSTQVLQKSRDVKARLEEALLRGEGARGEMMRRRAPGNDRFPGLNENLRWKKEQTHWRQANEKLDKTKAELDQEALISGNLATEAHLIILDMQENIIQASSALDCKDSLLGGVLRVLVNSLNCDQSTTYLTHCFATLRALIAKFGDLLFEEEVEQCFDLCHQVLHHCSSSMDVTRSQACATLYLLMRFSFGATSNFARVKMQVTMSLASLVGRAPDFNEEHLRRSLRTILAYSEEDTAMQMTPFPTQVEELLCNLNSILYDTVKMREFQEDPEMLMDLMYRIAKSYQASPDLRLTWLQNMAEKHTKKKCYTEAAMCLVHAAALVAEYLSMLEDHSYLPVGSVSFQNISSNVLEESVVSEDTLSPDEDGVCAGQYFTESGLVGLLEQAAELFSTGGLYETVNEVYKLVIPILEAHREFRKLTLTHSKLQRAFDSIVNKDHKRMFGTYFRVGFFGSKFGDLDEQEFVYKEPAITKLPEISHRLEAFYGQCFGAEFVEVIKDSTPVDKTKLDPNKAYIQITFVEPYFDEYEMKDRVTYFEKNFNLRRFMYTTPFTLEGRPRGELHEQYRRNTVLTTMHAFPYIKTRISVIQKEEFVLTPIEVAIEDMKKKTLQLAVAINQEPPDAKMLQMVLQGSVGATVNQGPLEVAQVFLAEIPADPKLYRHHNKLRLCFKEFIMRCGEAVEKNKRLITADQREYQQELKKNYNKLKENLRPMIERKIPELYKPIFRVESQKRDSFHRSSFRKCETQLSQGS
Sequence of UniProt Q9H2P9 (Q9H2P9 whole entry, looked up): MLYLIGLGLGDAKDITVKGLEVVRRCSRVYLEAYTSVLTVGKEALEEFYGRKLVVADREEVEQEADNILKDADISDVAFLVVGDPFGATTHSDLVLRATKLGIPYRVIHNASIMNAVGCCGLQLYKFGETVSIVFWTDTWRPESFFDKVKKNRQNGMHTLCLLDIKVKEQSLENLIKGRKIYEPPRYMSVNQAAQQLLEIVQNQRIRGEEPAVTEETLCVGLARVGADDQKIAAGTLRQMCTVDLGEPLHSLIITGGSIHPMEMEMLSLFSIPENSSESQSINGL
Sequence of UniProt Q9H078 (Q9H078 whole entry, looked up): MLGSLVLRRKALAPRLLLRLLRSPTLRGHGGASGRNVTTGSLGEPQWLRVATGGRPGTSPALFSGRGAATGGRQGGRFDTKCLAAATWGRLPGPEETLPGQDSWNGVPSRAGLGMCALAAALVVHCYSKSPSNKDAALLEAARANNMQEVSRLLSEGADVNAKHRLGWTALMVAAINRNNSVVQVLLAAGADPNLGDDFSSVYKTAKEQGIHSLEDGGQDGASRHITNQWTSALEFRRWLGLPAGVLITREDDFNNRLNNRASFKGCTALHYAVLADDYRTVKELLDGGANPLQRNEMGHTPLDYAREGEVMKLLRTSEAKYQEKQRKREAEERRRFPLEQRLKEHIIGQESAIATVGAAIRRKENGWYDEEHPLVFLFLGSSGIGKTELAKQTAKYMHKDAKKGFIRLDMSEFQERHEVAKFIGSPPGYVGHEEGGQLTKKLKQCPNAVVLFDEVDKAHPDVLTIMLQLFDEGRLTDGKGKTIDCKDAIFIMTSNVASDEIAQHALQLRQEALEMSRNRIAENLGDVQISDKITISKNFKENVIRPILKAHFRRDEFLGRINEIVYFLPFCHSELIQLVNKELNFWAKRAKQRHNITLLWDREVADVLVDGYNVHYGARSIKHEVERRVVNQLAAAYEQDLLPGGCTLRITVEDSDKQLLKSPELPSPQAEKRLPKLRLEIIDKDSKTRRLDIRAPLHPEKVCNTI
Sequence of UniProt Q92796 (Q92796 whole entry, looked up): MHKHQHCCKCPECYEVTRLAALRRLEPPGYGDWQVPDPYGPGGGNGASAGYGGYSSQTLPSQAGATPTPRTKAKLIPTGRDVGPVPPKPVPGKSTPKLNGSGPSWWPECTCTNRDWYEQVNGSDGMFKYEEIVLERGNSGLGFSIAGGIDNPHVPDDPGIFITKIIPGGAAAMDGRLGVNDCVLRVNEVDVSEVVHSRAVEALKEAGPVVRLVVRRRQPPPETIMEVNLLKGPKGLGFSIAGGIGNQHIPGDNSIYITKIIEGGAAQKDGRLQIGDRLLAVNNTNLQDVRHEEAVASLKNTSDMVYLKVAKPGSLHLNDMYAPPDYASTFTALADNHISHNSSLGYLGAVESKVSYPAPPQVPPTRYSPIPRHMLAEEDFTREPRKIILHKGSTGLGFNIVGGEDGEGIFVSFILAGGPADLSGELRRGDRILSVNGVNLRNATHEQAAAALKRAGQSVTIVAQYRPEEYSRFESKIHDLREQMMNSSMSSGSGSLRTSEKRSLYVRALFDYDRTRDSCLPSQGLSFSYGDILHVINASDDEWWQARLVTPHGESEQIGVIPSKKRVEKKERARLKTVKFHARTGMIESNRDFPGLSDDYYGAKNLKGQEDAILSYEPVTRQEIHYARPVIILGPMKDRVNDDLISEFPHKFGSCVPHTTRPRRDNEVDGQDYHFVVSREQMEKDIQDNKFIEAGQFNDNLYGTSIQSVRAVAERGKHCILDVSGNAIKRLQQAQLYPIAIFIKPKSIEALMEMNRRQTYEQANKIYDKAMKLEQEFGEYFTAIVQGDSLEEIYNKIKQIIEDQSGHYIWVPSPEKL
Sequence of UniProt P04080 (P04080 whole entry, looked up): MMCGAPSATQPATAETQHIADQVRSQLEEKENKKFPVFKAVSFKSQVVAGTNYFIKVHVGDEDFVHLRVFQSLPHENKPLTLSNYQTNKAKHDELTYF

| Target | log2 fold change [1] | log2 fold change [2] | log2 fold change [3] | log2 fold change [4] | log2 fold change [5] | log2 fold change [6] | log2 fold change [7] | log2 fold change [8] | log2 fold change [9] | log2 fold change [10] | log2 fold change [11] | log2 fold change [12] | log2 fold change [13] | log2 fold change [14] | log2 fold change [15] |
| --- | --- | --- | --- | --- | --- | --- | --- | --- | --- | --- | --- | --- | --- | --- | --- |
| CNDP2 (UniProt Q96KP4) | 0.039 | -0.023 | 0.017 | 0.051 | -0.05 | -0.074 | -0.008 | 0.004 | 0.013 | -0.003 | 0.023 | 0.133 | -0.025 | -0.008 | 0.01 |
| DLG3 isoform 2 (UniProt Q92796) | -0.036 | 0.027 | -0.062 | 0.146 | -0.004 | -0.007 | 0.085 | -0.03 | -0.031 | -0.049 | 0.067 | -0.023 | -0.025 | -0.036 | -0.007 |
| DCP1A (UniProt Q9NPI6) | 0.022 | 0.117 | -0.052 | -0.023 | -0.001 | -0.042 | 0.039 | 0.008 | -0.041 | -0.03 | -0.03 | -0.234 (active) | 0.022 | 0.011 | 0.027 |
| DNAJC1 (UniProt Q96KC8) | -0.03 | 0 | -0.09 | -0.012 | 0.016 | 0.04 | 0.004 | 0.026 | -0.028 | 0.028 | 0.003 | 0.017 | 0.025 | -0.007 | -0.032 |
| CSTB (UniProt P04080) | 0.057 | 0.009 | -0.017 | 0.079 | -0.022 | -0.206 | -0.008 | -0.004 | -0.055 | -0.005 | -0.097 | 0.125 | -0.045 | 0.022 | -0.007 |
| CNOT6L (UniProt Q96LI5) | -0.026 | 0.016 | -0.053 | 0.001 | 0.01 | -0.054 | -0.047 | 0.055 | -0.024 | 0.003 | 0.019 | -0.032 | 0.004 | 0.017 | 0 |
| COMT (UniProt P21964) | -0.007 | -0.029 | -0.02 | -0.018 | 0.02 | -0.08 | 0.013 | 0.028 | 0.005 | 0.009 | -0.106 | -0.294 (active) | 0.04 | 0.007 | 0.015 |
| COG7 (UniProt P83436) | 0.02 | 0.007 | -0.089 | 0.011 | 0.024 | 0 | -0.001 | 0.033 | -0.019 | 0.001 | -0.013 | -0.287 (active) | 0.06 | 0.034 | 0.033 |
| DHFR (UniProt P00374) | 0.023 | -0.041 | -0.091 | 0.019 | 0.073 | -0.009 | -0.012 | 0.039 | -0.129 | -0.04 | -0.045 | -0.214 | 0.133 | 0 | 0.002 |
| CLIP1 isoform 1 (UniProt P30622) | -0.01 | 0.01 | 0.022 | 0.013 | 0.001 | 0.008 | 0.002 | -0.004 | -0.002 | -0.002 | -0.008 | 0.092 | -0.01 | -0.01 | -0.009 |
| CLCN3 (UniProt P51790) | 0.15 | -0.043 | -0.033 | 0.117 | 0.046 | 0.056 | -0.097 | -0.064 | -0.002 | 0.071 | -0.165 | -0.171 | 0.118 | -0.245 | 0.025 |
| CIP2A (UniProt Q8TCG1) | -0.006 | 0.02 | -0.107 | 0.024 | 0.054 | -0.123 | 0.01 | 0.019 | 0.032 | -0.014 | 0.043 | -0.608 (active) | 0.055 | 0.011 | 0.008 |
| CLP1 (UniProt Q92989) | -0.029 | 0.039 | -0.037 | -0.039 | 0.119 | -0.065 | -0.011 | 0.029 | -0.027 | 0.026 | 0.011 | -0.307 (active) | 0.029 | -0.027 | 0.008 |
| DNAH10 (UniProt Q8IVF4) | 0.017 | 0.014 | -0.026 | -0.024 | -0.026 | -0.251 | 0.025 | 0.012 | -0.017 | -0.072 | 0.103 | 0.065 | 0 | 0.069 | 0.065 |
| CSNK2B (UniProt P67870) | 0.086 | -0.029 | -0.014 | 0.034 | -0.006 | -0.005 | -0.058 | 0.028 | 0.042 | -0.049 | 0.2 | -0.016 | 0.595 (active) | 0.023 | 0.241 |
| DPH5 isoform 5 (UniProt Q9H2P9) | -0.01 | 0.289 | 0.418 (active) | 0.009 | 0.062 | 0.003 | 0.017 | -0.048 | -0.025 | 0.377 (active) | -0.046 | -0.06 | -0.015 | 0.077 | -0.011 |
| DOCK7 (UniProt Q96N67) | 0.005 | -0.002 | 0.01 | -0.03 | 0.029 | -0.039 | -0.01 | 0.048 | 0.036 | -0.062 | 0.032 | -0.348 (active) | 0.053 | -0.019 | -0.039 |
| CLPB isoform 2 (UniProt Q9H078) | -0.011 | -0.003 | 0.076 | -0.03 | 0.018 | 0.008 | -0.004 | 0.005 | 0.031 | -0.016 | 0.075 | -0.446 (active) | 0.062 | -0.028 | 0.016 |
| DCP2 (UniProt Q8IU60) | -0.065 | -0.051 | 0.009 | 0.032 | -0.018 | -0.094 | -0.012 | 0.014 | 0.03 | 0.024 | -0.02 | -0.446 (active) | -0.033 | 0.085 | -0.001 |
| DOCK8 (UniProt Q8NF50) | -0.007 | -0.023 | -0.045 | 0.04 | 0.058 | -0.053 | -0.033 | 0.032 | 0.016 | 0 | -0.015 | -0.489 (active) | 0.06 | 0.022 | -0.052 |
| DDB2 (UniProt Q92466) | -0.027 | -0.024 | -0.033 | -0.044 | 0.02 | 0.028 | 0.026 | 0.021 | 0.006 | -0.003 | 0.054 | 0.048 | -0.022 | -0.002 | 0.019 |
